# Where “and” joins values, the source holds several entries; their conditions need not be identical. Equal entries are not always repeated. Structures can show the parent of a compound that is named as a salt. ± gives the standard deviation of the averaged measurements.
# Legend:
# Details in all cases: concentration: 10 µM; 24 h
# [1] = system: HCC1569; assay: cell number relative to DMSO (% of DMSO); higher = more cells (less growth inhibition / toxicity)
# How it was run: (§1)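 Cells were seeded at 800 per well in 384-well plates with RPMI containing 10% FBS; both HCC1569 and TDF lines were used. Compounds were added at 10 µM for 24 h at 37 °C, in triplicate, before fixation in 3.7% formaldehyde and staining with a rabbit anti-H1.0 antibody, an AlexaFluor 647 secondary and DAPI. H1.0 nuclear intensity or cell number is reported as percent of the plate control using the median of replicates, and HCC1569 values were smoothed for positional effects.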
# [2] = system: TDF; assay: as above
# How it was run: as §1
# [3] = system: TDF; assay: H1.0 immunofluorescence intensity relative to DMSO (% of DMSO); higher = stronger H1.0 induction, active = 120 or more
# How it was run: as §1
# [4] = system: HCC1569; assay: H1.0 immunofluorescence intensity relative to DMSO (% of DMSO); higher = stronger H1.0 induction, active = 140 or more
# How it was run: as §1
# 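Wherever H1.0 immunofluorescence intensity relative to DMSO is given: TDF is a line of transformed human dermal fibroblasts of mesenchymal origin.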
# 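Wherever cell number relative to DMSO is given: TDF denotes transformed human dermal fibroblasts of mesenchymal origin.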
smiles,measurement,setting,value
Fc1ccc(Cl)cc1-c1nc(Nc2ccncc2)c2nccnc2n1,cell number,[1],98.4
same,cell number,[2],91.6
same,H1.0 immunofluorescence intensity,[3],98.2 (inactive)
same,H1.0 immunofluorescence intensity,[4],113 (inactive)
CN1CCN(CC(=O)N2c3ccccc3C(=O)Nc3cccnc32)CC1.Cl.Cl [Pirenzepine.2HCl],cell number,[1],101
same,cell number,[2],106
same,H1.0 immunofluorescence intensity,[3],90.5 (inactive)
same,H1.0 immunofluorescence intensity,[4],106 (inactive)
Cl.Fc1cccc(CN(C2=NCCN2)c2c(Cl)cccc2Cl)c1 [IMID-4F hydrochloride],cell number,[1],99.4
same,cell number,[2],99.7
same,H1.0 immunofluorescence intensity,[3],102 (inactive)
same,H1.0 immunofluorescence intensity,[4],134 (inactive)
"O=C(OC12CC3CC(CC(C3)C1)C2)c1ccc(NCc2cc(O)ccc2O)cc1 [1-adamantyl 4-[(2,5-dihydroxybenzyl)amino]benzoate]",cell number,[1],8.48
same,cell number,[2],62.1
same,H1.0 immunofluorescence intensity,[3],120 (inactive)
same,H1.0 immunofluorescence intensity,[4],109 (inactive)
CNCC(O)C(O)C(O)C(O)CO (stereo unspecified) [Meglumine],cell number,[1],103
same,cell number,[2],120
same,H1.0 immunofluorescence intensity,[3],99.3 (inactive)
same,H1.0 immunofluorescence intensity,[4],92.4 (inactive)
CCCCCCCCCCC1=C(C)C(=O)C(OC)=C(OC)C1=O [Decylubiquinone],cell number,[1],101
same,cell number,[2],89.2
same,H1.0 immunofluorescence intensity,[3],94.8 (inactive)
same,H1.0 immunofluorescence intensity,[4],91.8 (inactive)
CC(C)(CO)Cc1cc(C(C)(C)C)c(O)c(C(C)(C)C)c1,cell number,[1],102
same,cell number,[2],106
same,H1.0 immunofluorescence intensity,[3],94.6 (inactive)
same,H1.0 immunofluorescence intensity,[4],109 (inactive)
COC(=O)C1=C(C)NC(C)=C([N+](=O)[O-])C1c1ccccc1C(F)(F)F (racemic),cell number,[1],99
same,cell number,[2],103
same,H1.0 immunofluorescence intensity,[3],92.2 (inactive)
same,H1.0 immunofluorescence intensity,[4],98 (inactive)
"N[C@H](C(=O)O)c1cc(O)cc(O)c1 [(S)-3,5-Dihydroxyphenylglycine]",cell number,[1],101
same,cell number,[2],105
same,H1.0 immunofluorescence intensity,[3],96.4 (inactive)
same,H1.0 immunofluorescence intensity,[4],97.4 (inactive)
CS(=O)c1ccc(-c2nc(-c3ccc(F)cc3)c(-c3ccncc3)[nH]2)cc1.Cl (stereo unspecified),cell number,[1],88.9
same,cell number,[2],99.5
same,H1.0 immunofluorescence intensity,[3],94.5 (inactive)
same,H1.0 immunofluorescence intensity,[4],117 (inactive)
CN1CCN(CCC=C2c3ccccc3Sc3ccc(S(=O)(=O)N(C)C)cc32)CC1.Cl [Thiothixene hydrochloride],cell number,[1],95
same,cell number,[2],107
same,H1.0 immunofluorescence intensity,[3],98.5 (inactive)
same,H1.0 immunofluorescence intensity,[4],96.8 (inactive)
"COc1cc(SC)ccc1C(=O)N1CCC(Cc2ccccc2)CC1 [p38 MAP Kinase Inhibitor VI, JX401]",cell number,[1],104
same,cell number,[2],101
same,H1.0 immunofluorescence intensity,[3],96.9 (inactive)
same,H1.0 immunofluorescence intensity,[4],117 (inactive)
COC1C=COC2(C)Oc3c(C)c(O)c4c(c3C2=O)C(=O)C(=CNN2CCN(C)CC2)C(=C4O)NC(=O)C(C)=CC=CC(C)C(O)C(C)C(O)C(C)C(OC(C)=O)C1C (stereo unspecified) [Rifampicin],cell number,[1],104.2 ± 0.92
same,cell number,[2],106 ± 1.9
same,H1.0 immunofluorescence intensity,[3],94.5 (inactive)
same,H1.0 immunofluorescence intensity,[4],103 (inactive)
Cc1cc(Cc2cc(C)cc(C(C)(C)C)c2O)c(O)c(C(C)(C)C)c1,cell number,[1],99.9 and 104
same,cell number,[2],90.7 and 98.5
same,H1.0 immunofluorescence intensity,[3],96.7 (inactive) and 99.5 (inactive)
same,H1.0 immunofluorescence intensity,[4],90.7 (inactive) and 88.8 (inactive)
Cc1c(C(=O)O)c(O)cc2c1C(=O)c1c(O)c(C3OC(CO)C(O)C(O)C3O)c(O)c(O)c1C2=O (stereo unspecified) [Carminic acid],cell number,[1],101
same,cell number,[2],107
same,H1.0 immunofluorescence intensity,[3],102 (inactive)
same,H1.0 immunofluorescence intensity,[4],99.8 (inactive)
NC(N)=NC(=O)c1nc(Cl)c(N)nc1N [Amiloride],cell number,[1],101
same,cell number,[2],103
same,H1.0 immunofluorescence intensity,[3],97.3 (inactive)
same,H1.0 immunofluorescence intensity,[4],102 (inactive)
CCCCCCCC/C=C\CCCCCCCC(=O)NCc1ccc(O)c(OC)c1 [(9Z)-N-(4-hydroxy-3-methoxybenzyl)-9-octadecenamide],cell number,[1],40.4
same,cell number,[2],91.5
same,H1.0 immunofluorescence intensity,[3],95.2 (inactive)
same,H1.0 immunofluorescence intensity,[4],171 (active)
CC(C)(C)NCC(O)COc1nsnc1N1CCOCC1 (stereo not drawn) [S(-)-Timolol maleate],cell number,[1],97.5
same,cell number,[2],104
same,H1.0 immunofluorescence intensity,[3],93 (inactive)
same,H1.0 immunofluorescence intensity,[4],110 (inactive)
O=C(NCCN1CCC(n2c(=O)[nH]c3cc(Cl)ccc32)CC1)c1ccc(F)cc1,cell number,[1],91.9
same,cell number,[2],98
same,H1.0 immunofluorescence intensity,[3],96.6 (inactive)
same,H1.0 immunofluorescence intensity,[4],99.5 (inactive)
CCCCCCCCCCCCCCCCCCc1ccc(C(=O)/C=C/C(=O)O)cc1 [(2E)-4-(4-octadecylphenyl)-4-oxo-2-butenoic acid],cell number,[1],100
same,cell number,[2],105
same,H1.0 immunofluorescence intensity,[3],97.6 (inactive)
same,H1.0 immunofluorescence intensity,[4],107 (inactive)
CCCCCCCCC=CCCCCCCCCC(=O)O [10(Z)-Nonadecenoic acid],cell number,[1],102
same,cell number,[2],94.1
same,H1.0 immunofluorescence intensity,[3],95.6 (inactive)
same,H1.0 immunofluorescence intensity,[4],106 (inactive)
CCCCCCCCCCCC(=O)O [Dodecanoic acid],cell number,[1],100
same,cell number,[2],102
same,H1.0 immunofluorescence intensity,[3],103 (inactive)
same,H1.0 immunofluorescence intensity,[4],101 (inactive)
CC(N=C(NC#N)Nc1ccncc1)C(C)(C)C (stereo unspecified) [Pinacidil],cell number,[1],103 ± 2.5
same,cell number,[2],107 ± 6.8
same,H1.0 immunofluorescence intensity,[3],89.4 (inactive)
same,H1.0 immunofluorescence intensity,[4],101 (inactive)
CN1c2ccccc2C(=O)N2CCc3c([nH]c4ccccc34)C21 (stereo unspecified) [Evodiamine],cell number,[1],61.2
same,cell number,[2],9.57
same,H1.0 immunofluorescence intensity,[3],165 (active)
same,H1.0 immunofluorescence intensity,[4],123 (inactive)
CSc1ccc2c(c1)N(CCC1CCCCN1C)c1ccccc1S2.Cl (stereo unspecified) [Thioridazine hydrochloride],cell number,[1],86.6
same,cell number,[2],90.6
same,H1.0 immunofluorescence intensity,[3],110 (inactive)
same,H1.0 immunofluorescence intensity,[4],155 (active)
CCOc1nc2cccc(C(=O)O)c2n1Cc1ccc(-c2ccccc2-c2nn[nH]n2)cc1 [Candesartan],cell number,[1],104
same,cell number,[2],97.2
same,H1.0 immunofluorescence intensity,[3],99.8 (inactive)
same,H1.0 immunofluorescence intensity,[4],99.7 (inactive)
CN(C)CCN(Cc1cccs1)c1ccccn1.Cl [Methapyrilene hydrochloride],cell number,[1],112
same,cell number,[2],95.7
same,H1.0 immunofluorescence intensity,[3],93 (inactive)
same,H1.0 immunofluorescence intensity,[4],92.7 (inactive)
O=C([O-])Cc1ccccc1Nc1c(Cl)cccc1Cl.[Na+] [Diclofenac sodium],cell number,[1],109
same,cell number,[2],97.8
same,H1.0 immunofluorescence intensity,[3],99.1 (inactive)
same,H1.0 immunofluorescence intensity,[4],89.9 (inactive)
CCN1CCCC1CNC(=O)c1cc(S(N)(=O)=O)ccc1OC (racemic),cell number,[1],106
same,cell number,[2],118
same,H1.0 immunofluorescence intensity,[3],98.8 (inactive)
same,H1.0 immunofluorescence intensity,[4],99.3 (inactive)
CN(C)c1ccnc2sc3c(=O)n(N4CCCCCC4)cnc3c12,cell number,[1],109
same,cell number,[2],103
same,H1.0 immunofluorescence intensity,[3],91 (inactive)
same,H1.0 immunofluorescence intensity,[4],89.5 (inactive)
"COc1cc(C(=O)c2ccc3ncccc3c2)cc(OC)c1OC [quinolin-6-yl(3,4,5-trimethoxyphenyl)methanone]",cell number,[1],59.6
same,cell number,[2],8.78
same,H1.0 immunofluorescence intensity,[3],209 (active)
same,H1.0 immunofluorescence intensity,[4],167 (active)
O=C1N=c2ccccc2=C1c1[nH]c2ccccc2c1NOCCC(O)CO (stereo unspecified) [Indirubin Derivative E804],cell number,[1],60.8
same,cell number,[2],62.7
same,H1.0 immunofluorescence intensity,[3],102 (inactive)
same,H1.0 immunofluorescence intensity,[4],167 (active)
"CCCCCC=CCC=CCCCCCCCCCCC(=O)O [12(Z), 15(Z)-Heneicosadienoic acid]",cell number,[1],100
same,cell number,[2],103
same,H1.0 immunofluorescence intensity,[3],94.4 (inactive)
same,H1.0 immunofluorescence intensity,[4],105 (inactive)
"CCCCCCN(CCCCCC)C(=O)Cc1c(-c2ccc(F)cc2)[nH]c2ccccc12 [N,N-Dihexyl-2-(4-fluorophenyl)indole-3-acetamide]",cell number,[1],95.6
same,cell number,[2],102
same,H1.0 immunofluorescence intensity,[3],93.3 (inactive)
same,H1.0 immunofluorescence intensity,[4],94.3 (inactive)
C=C(C)C1CCC2(C(=O)O)CCC3(C)C(CCC4C5(C)CCC(O)C(C)(C)C5CCC43C)C12 (stereo unspecified) [Betulinic acid],cell number,[1],101
same,cell number,[2],108
same,H1.0 immunofluorescence intensity,[3],96.3 (inactive)
same,H1.0 immunofluorescence intensity,[4],97 (inactive)
CC(C)NCC(O)COc1ccc(CCOCC2CC2)cc1.Cl (stereo unspecified) [Betaxolol hydrochloride],cell number,[1],102
same,cell number,[2],122
same,H1.0 immunofluorescence intensity,[3],95.4 (inactive)
same,H1.0 immunofluorescence intensity,[4],89.4 (inactive)
CCC1C(=O)OCC1Cc1cncn1C.Cl (stereo unspecified) [Pilocarpine.HCl],cell number,[1],102 ± 2.4
same,cell number,[2],94.48 ± 0.24
same,H1.0 immunofluorescence intensity,[3],97.6 (inactive)
same,H1.0 immunofluorescence intensity,[4],102 (inactive)
N=C1SC(=Cc2ccc(-c3ccc4c(c3)C(=O)NC4=O)o2)C(=O)N1c1ccc(Br)cc1 [Bioymifi],cell number,[1],94.2
same,cell number,[2],67.9
same,H1.0 immunofluorescence intensity,[3],96.5 (inactive)
same,H1.0 immunofluorescence intensity,[4],277 (active)
O=c1ncnc2[nH][nH]cc1-2 [Allopurinol],cell number,[1],103
same,cell number,[2],109
same,H1.0 immunofluorescence intensity,[3],97.1 (inactive)
same,H1.0 immunofluorescence intensity,[4],88.4 (inactive)
CC1(NC2=NS(=O)(=O)c3sc(Cl)cc3N2)CC1,cell number,[1],101
same,cell number,[2],90.6
same,H1.0 immunofluorescence intensity,[3],96.1 (inactive)
same,H1.0 immunofluorescence intensity,[4],94.7 (inactive)
O=C(O)C1CCCNC1C(=O)O (mixture of isomers),cell number,[1],108
same,cell number,[2],110
same,H1.0 immunofluorescence intensity,[3],96.4 (inactive)
same,H1.0 immunofluorescence intensity,[4],96.7 (inactive)
CC(=O)O.NC(=NCCCC(N)C(=O)O)NO [NG-Hydroxy-L-arginine acetate],cell number,[1],97.8
same,cell number,[2],107
same,H1.0 immunofluorescence intensity,[3],91.4 (inactive)
same,H1.0 immunofluorescence intensity,[4],89.2 (inactive)
N[C@@H](COP(=O)(O)O)C(=O)O [O-Phospho-L-serine],cell number,[1],99.1
same,cell number,[2],101
same,H1.0 immunofluorescence intensity,[3],94.9 (inactive)
same,H1.0 immunofluorescence intensity,[4],96.7 (inactive)
CON=C(C(=O)NC1C(=O)N2C(C(=O)[O-])=C(C[N+]3(C)CCCC3)CSC12)c1csc(N)n1 (stereo unspecified) [Cefepime],cell number,[1],99.6
same,cell number,[2],97
same,H1.0 immunofluorescence intensity,[3],91.1 (inactive)
same,H1.0 immunofluorescence intensity,[4],110 (inactive)

# Reference: the supplement of paper PMC7156485
